Screening results: PubChem BioAssay, National Center for Advancing Translational Sciences (NCATS)
Hits are enriched below; roughly 2.7% of the tested compounds scored in any of these assays.
ALOX12 inh – Primary qHTS assay for inhibitors of human arachidonate 12S-lipoxygenase (ALOX12): Round 2 | actives 1.1% (n = 580,000) | AID 1671190, 2021 | Potency, µM (series often up to 108 µM), without a hit: at the highest dose activity change, negative = inhibition, actives largely listed as inhibitors | purified 12hLO, xylenol orange hydroperoxide absorbance | Polyunsaturated fatty acid lipoxygenase ALOX12 (Homo sapiens), P18054; note: potency is the fitted concentration of half-maximal effect; % is set by controls: 0 for no effect and ±100 for the full control effect
Target sequence (P18054 whole entry, looked up): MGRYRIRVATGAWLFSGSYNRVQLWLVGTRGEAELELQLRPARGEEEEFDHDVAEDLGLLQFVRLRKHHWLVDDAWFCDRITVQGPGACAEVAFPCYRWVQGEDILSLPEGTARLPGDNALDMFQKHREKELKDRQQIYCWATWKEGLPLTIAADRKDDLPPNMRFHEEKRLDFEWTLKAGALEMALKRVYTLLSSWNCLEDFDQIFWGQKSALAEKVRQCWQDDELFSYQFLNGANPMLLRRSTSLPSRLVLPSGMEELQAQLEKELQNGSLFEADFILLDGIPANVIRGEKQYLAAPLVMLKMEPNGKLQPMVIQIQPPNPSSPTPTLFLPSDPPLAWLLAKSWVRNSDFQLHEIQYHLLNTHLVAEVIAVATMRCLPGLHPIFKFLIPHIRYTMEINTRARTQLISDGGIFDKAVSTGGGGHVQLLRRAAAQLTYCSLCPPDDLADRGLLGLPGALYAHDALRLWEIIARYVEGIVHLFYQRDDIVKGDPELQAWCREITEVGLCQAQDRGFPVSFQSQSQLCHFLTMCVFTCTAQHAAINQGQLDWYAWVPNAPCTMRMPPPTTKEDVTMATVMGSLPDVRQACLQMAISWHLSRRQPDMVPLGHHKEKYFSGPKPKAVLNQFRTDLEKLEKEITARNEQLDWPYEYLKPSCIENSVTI
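Purified human 12hLO at 150 nM in 25 mM Hepes, 0.01% Triton X-100, pH 7.0, preincubated 15 min at room temperature with compound. Reaction started with 40 uM arachidonic acid, 30 min at room temperature. Hydroperoxide measured by Fe-xylenol orange, 573/405 nm absorbance ratio.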
ERG Ets-DNA blk – qHTS for Small Molecule Inhibitors of the ERG Ets/DNA interaction | Transcriptional regulator ERG (Homo sapiens), P11308 | actives 0.028% (n = 370,000) | AID 624246, 2012 | fluorescence polarization, His-ERG Ets domain / labelled DNA | Potency, µM (titrated, usually from 76.9 µM), without a hit: top-dose FP activity, negative = inhibition, actives largely listed as inhibitors; active = well fitted inhibition curve with a large enough effect in the polarisation, with a control signal flat; inconclusive = small, poorly fitted or top-dose-only effect, or effect the other way, or a change in a side signal; inactive = no such curve, though single readings can be large or run the other way; the % refers to the polarisation;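 note: polarization taken with two DNA probes labelled with fluorescein and Texas red; potency is the fitted concentration of half-maximal effect; % of control where 0% means no effect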
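His-tagged ERG Ets domain (1 uM in the protein solution; 300mM KCl, 50mM Tris-HCl, 1mM EDTA, 1mM DTT, pH 7.5) received compound, then a probe mix of 5 nM fluorescein-DNA and 100nM Texas-615-DNA. Fluorescence polarization was read for both dyes.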
Nrf2 activator – qHTS of Nrf2 Activators. AREc32 ARE-luciferase reporter (MCF7-derived line), luminescence, 24 h. actives 0.31% (n = 410,000). Potency, µM (top dose mostly 46.1 µM), for inactives: at the top dose activation, usual class: activators; note: potency is the fitted concentration of half-maximal effect; % of control where 0% means no effect; nearly all actives have a fitted effect of over 65% in size
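Quantitative high-throughput format: AREc32 reporter cells, 1000 per well, received compound by pin transfer and were incubated 24 hr at 37 deg C, 5% CO2, before Steady-Glo luminescence detection.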
LDHA inh – qHTS assay for inhibitors of human lactate dehydrogenase. purified LDHA, NADH/diaphorase-resazurin fluorescence; active compounds read low. L-lactate dehydrogenase A chain (Homo sapiens), P00338. actives 0.15% (n = 480,000). activity change, % (values are at about 110 or 230 µM); in the data active = activity change below about -30%; inconclusive = mostly about -25% to -30%;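 note: plate controls were DMSO wells for no effect and wells without enzyme for full effect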
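LDH5 2 nM; NADH 0.06 mM, pyruvate 0.2 mM; 200 mM Tris pH 7.4, EDTA, Tween-20; 5 min RT. Detection: diaphorase 0.133 mg/mL + resazurin 37 µM, fluorescence ex540/em590 at 0 and 20 min; normalized to enzyme-free and DMSO wells.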
A549 tox – Nrf2 qHTS screen for inhibitors: counterscreen for cytotoxicity. A549 ARE-Fluc cells, CellTiter-Fluor viability, 18-24 h. Potency, µM (titrated, usually from 46 µM), inactives show at the highest dose activity change, negative = cytotoxicity, usual class: inhibitors. actives 0.16% (n = 390,000). AID 504648, 2011; note: potency is the fitted concentration of half-maximal effect; % is set by controls: 0 for no effect and ±100 for the full control effect
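A549 ARE-Fluc cells in 5% FBS OPTI-MEM, 5000 cells/well, rested 2 h then exposed to compounds in concentration-response for 18-24 h at 37 °C. Viability by CellTiter-Fluor fluorescence (Ex 405/Em 525) after 30 min; luciferase luminescence (BugLite, 15 min, RT) read afterwards.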
Nrf2 inh – Nrf2 qHTS screen for inhibitors; A549 ARE-Fluc reporter, luciferase luminescence, 18-24 h; Potency, µM (series often up to 46 µM), without a hit: top-dose activity change, negative = inhibition, hits mostly inhibitors; actives 2.1% (n = 360,000); note: potency is the fitted concentration of half-maximal effect; % is set by controls: 0 for no effect and ±100 for the full control effect; nearly all actives have a fitted effect of over 60% in size
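Nrf2 function is reported as luminescence of an ARE-controlled luciferase in A549 cells. Compounds were tested at several concentrations, and a CellTiter-Fluor read on the same wells flagged cytotoxicity.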
The depositor's hits bear a star; ? = inconclusive; · = no result shown; ! = not active in a repeat; [ ] = another dose, or the depositor's remark. Unless noted, calls come from the whole dose curve; as a rule, active = well fitted curve in the direction sought with a large enough effect; inconclusive = small, poorly fitted or top-dose-only effect, or another doubt; inactive = no such curve, though single readings can be large; an effect the other way counts as inactive or inconclusive.

SMILES	ALOX12 inh	ERG Ets-DNA blk	Nrf2 activator	LDHA inh	A549 tox	Nrf2 inh
O=C(CNC(=S)N(Cc1ccccc1)Cc1ccccc1F)NCc1ccccc1	-6%	18%	4%	5	-2%	?
CCOC(=O)COc1cc(OCc2ccccc2)c2c(=O)cc(-c3ccccc3)oc2c1	?	·	·	-10	·	·
O=S(=O)(NCc1ccc(N2CCOCC2)nc1)c1cc(C(F)(F)F)cc(C(F)(F)F)c1	7.1µM*	·	·	8	·	·
Cc1cc(Cl)ccc1OCCCc1n[nH]c(=S)n1Cc1ccccc1	16µM*	·	·	-3	·	·
O=C(Nc1ccccc1)Nc1cccc2nsnc12	40µM*	10%	?	4	-1%	?
Cc1ccc2nc(/C(C#N)=C/c3ccc(-c4ccc(C)c(Cl)c4)o3)[nH]c2c1	?	·	·	-1	·	·
CCc1ccccc1NC(=O)COC(=O)c1ccc2ccccc2n1	-20%	·	·	3	·	·
Cc1ccccc1CN1C(=O)C(C)S/C1=N/N=C/c1ccco1 (configuration not stated)	?	-7%	18%	-13	-1%	-8%
COc1ccc(CC(=O)Nc2cccc(-c3nnc(-c4ccco4)o3)c2)cc1	-2%	12%	-1%	-2	?	6.5µM*
CCC(=O)Nc1cc(C)ccc1NC(=O)c1cccs1	0%	·	·	-31*	·	·
Fc1ccc(Br)cc1/C=N/Nc1c(Cl)cc(Cl)cc1Cl	18µM*	·	·	0	·	·
CCc1c(C)nc2ncnn2c1N1CCCC(C(=O)NCc2cccs2)C1 (configuration not stated)	-16%	-15%	0%	-10	-7%	?
O=C(CSc1cn(CC(=O)N2CCCCCC2)c2ccccc12)Nc1ccccc1F	-25%	-6%	1%	-15	-11%	21µM*
Clc1ccc(Cn2c(/C=C/c3ccco3)nc3ccccc32)cc1	18µM*	-1%	?	-7	-3%	21%
CC(=C/c1ccccc1)/C=N/NC(=O)c1ccc2nc[nH]c2c1	-14%	3%	0%	-5	3%	-10%
CCOC(=O)c1[nH]c(C)c(C(=O)OCC(=O)NC(=O)NC(C)(C)C)c1C	1%	4%	0%	-6	·	10%
COc1ccc2c(c1)c(CC(=O)Nc1cc(C)ccc1C)c(C)n2C(=O)c1ccc(Cl)cc1	-10%	10%	4%	-2	-1%	-9%
CC1(C)CCc2cc(-c3ccn(S(=O)(=O)c4ccccc4Cl)n3)ccc2O1	?	-3%	0%	-5	11%	-12%
COc1ccccc1CN(C)C(=O)c1cccc(S(=O)(=O)N2CCCC2)c1	2%	-7%	-1%	1	4%	-3%
COc1ccccc1N1C(=O)N(C(C)=O)C2C1Nc1ccccc1N2C (configuration not stated)	-28%	·	-3%	8	12µM*	?
CC1=C/C(=N\Nc2nncc3ccccc23)CC1	50µM*	·	·	0	·	·
Cc1[nH]c2c(Cl)cccc2c1C	?	·	·	9	·	·
Cc1ccc(Cn2cc(CN3CC(N4CCN(Cc5ccccc5F)CC4)CS3(=O)=O)nn2)cc1 (configuration not stated)	10%	·	4%	1	·	·
O=C(NC(=S)Nc1ccccc1N1CCCCC1)c1cccs1	50µM*	-1%	19%	-2	-4%	19%
CCn1c2ccccc2c2cc(CN3CCN(C(=O)c4ccco4)CC3)ccc21	0.56µM*	-17%	2%	-16	0%	·
SMILES	ALOX12 inh	ERG Ets-DNA blk	Nrf2 activator	LDHA inh	A549 tox	Nrf2 inh
COc1ccc(C(C#N)=C2C=CC(=NO)C(C)=C2Cl)cc1	20µM*	·	?	10	?	6%
CC1(c2ccccc2)N(Cc2ccc(O)cc2)C(=O)OC12CCN(Cc1c[nH]c3ccccc13)CC2 (configuration not stated)	45µM*	·	·	·	·	·
C/C(=N/Nc1ccc(Cl)c(Cl)c1)c1ccc(C#N)cc1	?	·	·	5	·	·
CC(=O)c1ccc(N2CCN(CC(O)COC(c3ccccc3)c3ccccc3C)CC2)cc1 (configuration not stated)	0.63µM*	-1%	7%	-11	-7%	-15%
Cc1noc(NC(=O)CSc2nccn2-c2cccc(C)c2C)n1	8%	·	·	-2	·	·
CCCCN(C)C(=O)C1CCN(Cc2ccccc2)CC1	?	·	·	9	·	·
CC(=O)Nc1ccc(NC(=O)C(C)N2CCN(S(=O)(=O)c3ccc(C)cc3)CC2)cc1 (configuration not stated)	-23%	3%	0%	-2	3%	-2%
CCCCNCc1ccc(-c2ccc(C(=O)O)cc2)o1	-26%	·	·	-4	·	·
COC(=O)C1=C(C)NC(=O)CC1C(=O)Nc1ccc(Cl)cc1 (configuration not stated)	?	·	·	-65*	·	·
Cc1nn2c(c1-c1ccnn1C(C)C)N(Cc1ccc(C(=O)O)s1)CCC2	28µM*	·	·	·	·	·
O=C(NCc1ccco1)c1cc2cc3ccc(Cl)cc3nc2o1	?	9%	12%	-4	?	23µM*
CCCCn1c(SCc2nc(N)nc(Nc3ccccc3C)n2)nc2ccccc2c1=O	127%	6%	2%	-5	-30%	21µM*
COc1ccc(Cn2c(=S)[nH]c3ccccc32)cc1	45µM*	-2%	0%	-2	0%	7%
COc1cc2[nH]c(C(=O)NCCCN(C)C)cc2c(OC)c1OC	-23%	·	·	-1	·	·
O=c1[nH]c2ccc(-c3csc(Nc4ccc(F)cc4)n3)cc2o1	18µM*	·	·	-1	·	·
CCOC(=O)c1c(C)nc2sc3c(=O)n(-c4ccc(C)cc4)cnc3c2c1-c1ccc(OC)cc1	-3%	-3%	0%	-5	-5%	-7%
O=C(O)c1ccc(-c2cc3ccccc3oc2=O)cc1	?	·	·	0	·	·
CCc1ccc2c(CN(C)CCOc3ccc(F)cc3)cc(=O)oc2c1	45µM*	·	·	-2	·	·
Cc1cccc(OCCSc2nc3ccc(NC(=O)c4cccs4)cc3s2)c1	-21%	1%	1%	1	1%	23µM*
